Data as given in PubChem BioAssay (Tox21).
Several values for one entry are separate records, joined by “and”; a condition that tells them apart may be missing. Equal values may be shown once. Results filed as inconclusive are left out. Where a call stands in place of a potency, no number is given. The source holds several records for some structures; these can differ, active in one and inactive in another. Activity calls are given as the source filed them. Unless noted, calls come from the whole dose curve; as a rule, active = well fitted curve in the direction sought with a large enough effect in the repeat runs; inconclusive = weak or mixed curves; inactive = no such curve, though single readings can be large; an effect the other way counts as inactive or inconclusive.

Key:
[1] = biological target: Estrogen receptor beta (Homo sapiens) (UniProt Q92731); test: qHTS assay to identify small molecule agonists of the estrogen receptor beta (ER-beta) signaling pathway (AID 1259377; active = well fitted activation curve with a large enough effect in the signal ratio in the repeat runs, not every such curve was filed as active; the % refers to the signal ratio; note: potency is the fitted concentration of half-maximal effect)
Summary of the method: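 ER-beta-UAS-bla HEK293T (GripTite) cells carrying a UAS-driven beta-lactamase reporter, in medium with 2% charcoal-stripped FBS, were exposed to compounds for 16 hr at 37C; LiveBLAzer B/G FRET substrate was then added and fluorescence read after 2 hours at room temperature.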

[2] = biological target: Estrogen receptor beta (Homo sapiens) (UniProt Q92731); test: qHTS assay to identify small molecule antagonists of the estrogen receptor beta (ER-beta) signaling pathway (AID 1259378; active = well fitted inhibition curve with a large enough effect in the signal ratio in the repeat runs, not every such curve was filed as active; the % refers to the signal ratio)
Summary of the method: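 ER-beta-UAS-bla HEK293T (GripTite) cells in 2% charcoal-stripped FBS medium were preincubated 6 hr at 37C, dosed with compound, then stimulated with 1 nM E2 (final) for 16 hr; beta-lactamase reporter read by B/G FRET fluorescence after 2 hr substrate loading.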

[3] = qHTS assay to identify small molecule agonists of the androgen receptor (AR) signaling pathway in the presence of an antagonist - cell viability counter screen (AID 1259379); note: nearly all actives have a fitted effect of over 25% in size; note: potency is the fitted concentration of half-maximal effect;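 for activity change, negative = cytotoxicity: MDA-kb2 human breast cancer cells carrying an MMTV luciferase reporter; series mostly up to about 92 µM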
Summary of the method: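 Viability counter screen: CellTiter-Fluor fluorescence, measured in the same wells as the luciferase read-out. MDA-kb2 cells, 3,000/well, with nilutamide at 3.0uM final and compounds at 15 concentrations, 16 hr at 37C, 0% CO2.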

[4] = qHTS assay to identify small molecule agonists of the estrogen receptor beta (ER-beta) signaling pathway - cell viability counter screen (AID 1259380); note: nearly all actives have a fitted effect of over 30% in size; note: potency is the fitted concentration of half-maximal effect
Summary of the method: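 Luminescence read-out (CellTiter-Glo, 30 min, room temp) taken in the same wells as the beta-lactamase reporter assay; ER-beta-UAS-bla HEK293T cells exposed to DMSO-dissolved compounds for 16 hr at 37C in 2% charcoal-stripped FBS medium.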

[5] = qHTS assay to identify small molecule antagonists of the estrogen receptor beta (ER-beta) signaling pathway - cell viability counter screen (AID 1259382); note: nearly all actives have a fitted effect of over 55% in size; note: potency is the fitted concentration of half-maximal effect; for activity change, negative = cytotoxicity: series mostly up to about 92 µM
Summary of the method: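 Luminescent ATP read-out (CellTiter-Glo, 30 min, RT) taken in the same wells as the bla reporter assay. HEK293T ER-beta-UAS-bla cells in 2% charcoal-stripped FBS were exposed to compounds with 1nM E2 for 16 hr at 37C.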

[6] = biological target: Estrogen receptor (Homo sapiens) (UniProt P03372); test: qHTS assay to identify small molecule agonists of the estrogen receptor alpha (ER-alpha) signaling pathway in the presence of an antagonist (AID 1259383; calls by dose curve; note: nearly all actives have a fitted effect of over 15% in size; note: potency is the fitted concentration of half-maximal effect; for activation: top concentration of the series differs between compounds)
Summary of the method: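 Luciferase luminescence (ONE-Glo, 30min at room temperature) measured in VM7Luc4E2 cells after 22hr compound exposure at 15 concentrations, with 10.0nM ICI-182,780 final present; cells express endogenous ER-alpha and carry four EREs upstream of luciferase.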

[7] = qHTS assay to identify small molecule agonists or antagonists of the thyroid stimulating hormone receptor (TSHR) signaling pathway - wild type cell line counter screen (AID 1259384; calls by dose curve)
Summary of the method: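 Wild-type HEK293 cells were plated 18 h at 37 C/5% CO2, pin-dosed with compound plus Ro20-1724 medium, held 30 min at room temperature, then given cAMP-d2 and anti-cAMP-cryptate; fluorescence was read after 1 h. Fifteen concentrations, triplicate.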

[8] = biological target: Thyrotropin receptor (Homo sapiens) (UniProt P16473); test: qHTS assay to identify small molecule antagonists of the thyroid stimulating hormone receptor (TSHR) signaling pathway (AID 1259385; calls by dose curve; note: nearly all actives have a fitted effect of over 20% in size)
Summary of the method: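 TSHR-HEK293 cells were plated and held 18 h at 37C/5% CO2, then given compound plus Ro20-1724 and stimulated with TSH at 1.5 ng/mL final. After 30 min at room temperature, cAMP was detected with cAMP-d2/anti-cAMP-cryptate (1 h) by fluorescence.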

[9] = qHTS assay to identify small molecule agonists of the estrogen receptor alpha (ER-alpha) signaling pathway in the presence of an antagonist - cell viability counter screen (AID 1259386);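 note: series mostly up to about 92 µM; cells exposed to compounds for 22 h at 37 °C before the viability read; nearly all actives have a fitted effect of over 30% in size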
Summary of the method: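 Read-out: CellTiter-Fluor fluorescence after 1hr reagent incubation, measured in the same wells as the luciferase readout. VM7Luc4E2 cells were exposed to 15 compound concentrations with 10.0nM ICI-182,780 for 22hr at 37C.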

[10] = biological target: Progesterone receptor (Homo sapiens) (UniProt P06401); test: qHTS assay to identify small molecule agonists of the progesterone receptor (PR) signaling pathway (AID 1346784; calls by dose curve; note: nearly all actives have a fitted effect of over 30% in size)
Summary of the method: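 PR-UAS-bla HEK 293T cells carrying a UAS-driven beta-lactamase reporter were seeded in medium with 2% charcoal-stripped FBS, preincubated 6 hr at 37C, then exposed to compounds in DMSO for 16 hr; agonism was read by LiveBLAzer B/G FRET fluorescence.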

[11] = biological target: Progesterone receptor (Homo sapiens) (UniProt P06401); test: qHTS assay to identify small molecule antagonists of the progesterone receptor (PR) signaling pathway (AID 1346795; active = well fitted inhibition curve with a large enough effect in the signal ratio in the repeat runs, not every such curve was filed as active; the % refers to the signal ratio; note: potency is the fitted concentration of half-maximal effect)
Summary of the method: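 PR-UAS-bla HEK293T cells carrying a UAS-driven beta-lactamase reporter were plated in medium with 2% charcoal-stripped FBS and rested 6 hr at 37C. Compounds were added with 1 nM R5020 (final) for 16 hr, then FRET substrate loaded 2 hr at room temperature.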

[12] = qHTS assay to identify small molecule antagonists of the progesterone receptor (PR) signaling pathway - cell viability counter screen (AID 1346798); note: series mostly up to about 92 µM; nearly all actives have a fitted effect of over 50% in size
Summary of the method: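 PR-UAS-bla HEK293T cells in medium with 2% charcoal-stripped FBS were treated with compounds plus R5020 for 16 hr at 37C. Cell viability was then read by CellTiter-Glo luminescence after 30 min at room temperature in the same wells.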

[13] = qHTS assay to identify small molecule agonists of the progesterone receptor (PR) signaling pathway - cell viability counter screen (AID 1346799; calls by dose curve; note: nearly all actives have a fitted effect of over 45% in size)
Summary of the method: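 PR-UAS-bla HEK293T cells, 3,000 per well in medium with 2% charcoal-stripped FBS, were preincubated 6 hr at 37C, then exposed to compounds for 16 hr; viability was read as CellTiter-Glo luminescence after 30 min at room temperature.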

[14] = qHTS assay to identify small molecule antagonists of the TGF-beta/Smad signaling pathway - cell viability counter screen (AID 1346824); note: nearly all actives have a fitted effect of over 50% in size
Summary of the method: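 SBE-bla HEK 293T cells were plated overnight at 37 C, then given compounds in DMSO plus TGF-beta1 (added as 0.25 ng/mL solution) for 5 hr. After the bla read, CellTiter-Glo was added to the same wells and luminescence read after 30 min at room temperature.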

[15] = biological target: Thyrotropin-releasing hormone receptor (Homo sapiens) (UniProt P34981); test: qHTS assay to identify small molecule agonists of the thyrotropin-releasing hormone receptor (TRHR) signaling pathway (AID 1346891; calls by dose curve; note: series mostly up to about 58 µM)
Summary of the method: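 TRHR-expressing HEK293 cells were plated 18 h at 37 °C/5% CO2, loaded with calcium dye 2 h at 37 °C, then given compound in DMSO; fluorescence was read kinetically for 3 min at 1 s intervals.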

[16] = Human pregnane X receptor (PXR) small molecule agonists, qHTS cell viability counter screen (AID 1346977); note: nearly all actives have a fitted effect of over 50% in size
Summary of the method: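 PXR-Luc HepG2 cells in medium with 5% charcoal-stripped FBS were pre-incubated 5hr, then exposed to compounds for 24hr at 37C. Viability was read in the same wells by CellTiter-Fluor fluorescence, reagent added after 23hr with a 1hr incubation.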

[17] = qHTS assay to identify small molecule agonists of the TGF-beta/Smad signaling pathway - cell viability counter screen (AID 1346829); note: nearly all actives have a fitted effect of over 45% in size; note: potency is the fitted concentration of half-maximal effect; for activity change, negative = cytotoxicity: top concentration of the series differs between compounds
Summary of the method: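 In parallel with the Smad reporter read, viability of HEK 293T cells stably carrying SBE-bla is quantified by ATP luminescence following 5 hr compound treatment.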

[18] = biological target: Thyrotropin-releasing hormone receptor (Homo sapiens) (UniProt P34981); test: qHTS assay to identify small molecule antagonists of the thyrotropin-releasing hormone receptor (TRHR) signaling pathway (AID 1346877; active = well fitted inhibition curve with a large enough effect in the repeat runs, not every such curve was filed as active; note: series mostly up to about 51 µM)
Summary of the method: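 HEK293/TRHR cells, 18 h, 37 °C; Ca2+ dye 2 h; cpd 5 min RT; TRH 1 nM final; fluorescence read 3 min, 1 s intervals; 15 concs, triplicate.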

[19] = qHTS assay to identify small molecule agonists of the TGF-beta/Smad signaling pathway (AID 1346859; active = well fitted activation curve with a large enough effect in the signal ratio in the repeat runs, not every such curve was filed as active; the % refers to the signal ratio; note: series mostly up to about 77 µM)
Summary of the method: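 HEK 293T cells stably carrying a beta-lactamase reporter driven by the Smad binding element were seeded overnight, exposed to DMSO-dissolved compounds for 5 hr at 37 C, 5% CO2, then loaded with FRET substrate for 2 hr at room temperature.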

Estrogen receptor beta (Homo sapiens), sequence (Q92731 whole entry, looked up): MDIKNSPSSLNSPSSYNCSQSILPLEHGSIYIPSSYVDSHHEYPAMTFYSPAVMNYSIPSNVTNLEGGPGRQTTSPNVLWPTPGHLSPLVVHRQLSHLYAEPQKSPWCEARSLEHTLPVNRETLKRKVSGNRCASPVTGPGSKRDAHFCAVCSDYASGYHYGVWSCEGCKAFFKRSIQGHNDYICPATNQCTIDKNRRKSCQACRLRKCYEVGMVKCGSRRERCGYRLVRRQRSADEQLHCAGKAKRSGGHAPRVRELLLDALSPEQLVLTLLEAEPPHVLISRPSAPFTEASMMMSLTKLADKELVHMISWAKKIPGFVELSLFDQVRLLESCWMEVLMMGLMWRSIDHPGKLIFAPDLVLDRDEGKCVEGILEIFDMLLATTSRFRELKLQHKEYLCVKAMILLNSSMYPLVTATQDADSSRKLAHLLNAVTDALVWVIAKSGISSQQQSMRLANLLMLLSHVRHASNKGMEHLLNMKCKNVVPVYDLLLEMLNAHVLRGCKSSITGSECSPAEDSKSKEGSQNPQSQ
Estrogen receptor (Homo sapiens), sequence (P03372 whole entry, looked up): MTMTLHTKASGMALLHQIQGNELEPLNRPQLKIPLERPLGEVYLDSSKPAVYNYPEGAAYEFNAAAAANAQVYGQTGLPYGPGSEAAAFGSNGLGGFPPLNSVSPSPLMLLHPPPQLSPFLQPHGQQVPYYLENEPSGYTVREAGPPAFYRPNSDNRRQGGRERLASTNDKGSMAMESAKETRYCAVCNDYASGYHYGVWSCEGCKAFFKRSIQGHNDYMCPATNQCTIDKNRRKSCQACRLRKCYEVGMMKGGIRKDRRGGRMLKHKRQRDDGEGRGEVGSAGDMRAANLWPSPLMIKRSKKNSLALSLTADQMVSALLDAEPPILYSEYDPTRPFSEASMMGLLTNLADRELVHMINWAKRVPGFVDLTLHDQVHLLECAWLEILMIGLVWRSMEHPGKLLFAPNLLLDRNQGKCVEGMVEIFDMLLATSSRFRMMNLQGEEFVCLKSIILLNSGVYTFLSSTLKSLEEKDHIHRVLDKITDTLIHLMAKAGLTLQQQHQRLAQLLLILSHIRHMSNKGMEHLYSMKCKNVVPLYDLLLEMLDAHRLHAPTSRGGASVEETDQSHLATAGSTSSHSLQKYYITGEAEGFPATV
Progesterone receptor (Homo sapiens), sequence (P06401 whole entry, looked up): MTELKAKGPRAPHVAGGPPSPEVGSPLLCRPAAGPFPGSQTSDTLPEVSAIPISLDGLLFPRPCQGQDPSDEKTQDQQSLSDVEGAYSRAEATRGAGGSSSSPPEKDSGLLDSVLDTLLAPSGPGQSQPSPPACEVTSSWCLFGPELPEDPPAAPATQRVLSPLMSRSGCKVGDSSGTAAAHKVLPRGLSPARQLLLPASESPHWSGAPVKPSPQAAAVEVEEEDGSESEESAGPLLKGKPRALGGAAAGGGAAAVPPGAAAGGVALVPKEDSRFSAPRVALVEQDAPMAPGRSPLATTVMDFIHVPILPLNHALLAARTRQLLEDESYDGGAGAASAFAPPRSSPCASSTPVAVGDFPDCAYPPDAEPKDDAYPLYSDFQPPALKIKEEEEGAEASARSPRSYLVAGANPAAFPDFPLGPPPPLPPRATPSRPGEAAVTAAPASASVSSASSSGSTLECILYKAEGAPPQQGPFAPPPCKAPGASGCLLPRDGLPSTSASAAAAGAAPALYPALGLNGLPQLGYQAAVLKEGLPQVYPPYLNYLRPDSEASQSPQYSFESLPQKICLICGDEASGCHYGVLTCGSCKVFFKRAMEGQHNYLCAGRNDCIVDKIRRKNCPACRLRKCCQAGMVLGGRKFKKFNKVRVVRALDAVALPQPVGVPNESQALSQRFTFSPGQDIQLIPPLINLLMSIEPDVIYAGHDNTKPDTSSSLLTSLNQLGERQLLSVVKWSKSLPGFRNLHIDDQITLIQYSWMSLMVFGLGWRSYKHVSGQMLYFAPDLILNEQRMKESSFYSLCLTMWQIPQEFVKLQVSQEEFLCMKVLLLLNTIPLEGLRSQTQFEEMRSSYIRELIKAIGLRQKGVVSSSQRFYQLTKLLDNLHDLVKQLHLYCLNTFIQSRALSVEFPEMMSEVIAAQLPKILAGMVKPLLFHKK
Thyrotropin receptor (Homo sapiens), sequence (P16473 whole entry, looked up): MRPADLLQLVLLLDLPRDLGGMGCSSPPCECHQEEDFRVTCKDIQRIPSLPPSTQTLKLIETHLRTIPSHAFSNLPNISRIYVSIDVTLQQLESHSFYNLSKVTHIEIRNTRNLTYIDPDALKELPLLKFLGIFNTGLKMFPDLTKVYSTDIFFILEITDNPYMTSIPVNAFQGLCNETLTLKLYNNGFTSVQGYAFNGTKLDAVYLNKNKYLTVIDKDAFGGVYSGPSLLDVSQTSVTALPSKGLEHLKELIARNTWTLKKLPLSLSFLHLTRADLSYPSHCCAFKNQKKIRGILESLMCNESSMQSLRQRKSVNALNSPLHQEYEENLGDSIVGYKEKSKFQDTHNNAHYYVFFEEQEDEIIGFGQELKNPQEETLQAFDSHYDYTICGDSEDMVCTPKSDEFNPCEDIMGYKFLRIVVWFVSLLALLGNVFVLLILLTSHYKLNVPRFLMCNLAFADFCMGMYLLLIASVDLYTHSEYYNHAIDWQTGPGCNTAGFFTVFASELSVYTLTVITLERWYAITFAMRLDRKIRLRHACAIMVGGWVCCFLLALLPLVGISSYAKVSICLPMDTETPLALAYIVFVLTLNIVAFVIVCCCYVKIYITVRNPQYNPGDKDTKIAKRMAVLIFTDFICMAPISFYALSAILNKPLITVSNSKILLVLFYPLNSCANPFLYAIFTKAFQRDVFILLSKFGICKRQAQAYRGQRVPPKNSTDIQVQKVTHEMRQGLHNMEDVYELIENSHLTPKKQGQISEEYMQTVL
Thyrotropin-releasing hormone receptor (Homo sapiens), sequence (P34981 whole entry, looked up): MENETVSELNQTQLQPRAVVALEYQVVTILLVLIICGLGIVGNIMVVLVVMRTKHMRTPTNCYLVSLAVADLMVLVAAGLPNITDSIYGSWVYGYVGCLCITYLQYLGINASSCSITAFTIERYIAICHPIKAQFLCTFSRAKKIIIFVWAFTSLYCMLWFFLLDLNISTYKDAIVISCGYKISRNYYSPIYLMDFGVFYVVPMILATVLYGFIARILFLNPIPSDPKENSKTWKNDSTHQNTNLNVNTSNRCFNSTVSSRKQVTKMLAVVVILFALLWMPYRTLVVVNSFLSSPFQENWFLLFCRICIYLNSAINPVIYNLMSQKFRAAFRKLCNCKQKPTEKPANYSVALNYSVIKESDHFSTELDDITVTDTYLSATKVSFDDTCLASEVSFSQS

SMILES: S=C=S
- Potency [1]: inactive
- outcome [2]: inactive
- Potency [3]: inactive
- Potency [4]: inactive
- Potency [5]: inactive
- Potency [6]: inactive
- outcome [7]: inactive
- outcome [8]: inactive
- Potency [9]: inactive
- Potency [10]: inactive
- Potency [11]: inactive
- Potency [12]: inactive
- Potency [13]: inactive
- outcome [14]: inactive
- outcome [15]: inactive
- Potency [16]: inactive

SMILES: COc1cccc(C=O)c1
- Potency [1]: inactive
- outcome [2]: inactive
- Potency [3]: inactive
- Potency [4]: inactive
- Potency [5]: inactive
- Potency [6]: inactive
- outcome [7]: inactive
- outcome [8]: inactive
- Potency [9]: inactive
- Potency [10]: inactive
- Potency [11]: inactive
- Potency [12]: inactive
- Potency [13]: inactive
- Potency [17]: inactive
- Potency [18]: inactive
- Potency [16]: inactive

SMILES: Clc1cc2c(cc1Cl)Oc1cc(Cl)c(Cl)cc1O2
- activation [1]: -4.72% [at 0.348 µM] (inactive)
- activity, negative = inhibition [2]: 4.24% [at 0.349 µM] (inactive)
- activity change, negative = cytotoxicity [3]: 1.17% [at 0.35 µM] (inactive)
- activity change, negative = cytotoxicity [4]: 2.45% [at 0.349 µM] (inactive)
- activity change, negative = cytotoxicity [5]: -1.8% [at 0.349 µM] (inactive)
- activation [6]: -1.56% [at 0.349 µM] (inactive)
- cAMP activity change [7]: 1.16% [at 0.349 µM] (inactive)
- activity change, negative = inhibition [8]: -3.4% [at 0.349 µM] (inactive)
- activity change, negative = cytotoxicity [9]: 0.532% [at 0.349 µM] (inactive)
- activation [10]: 2.35% [at 0.349 µM] (inactive)
- activity change, negative = inhibition [11]: 5.7% [at 0.348 µM] (inactive)
- activity change, negative = cytotoxicity [12]: -11.1% [at 0.348 µM] (inactive)
- activity change, negative = cytotoxicity [13]: 4.69% [at 0.349 µM] (inactive)
- viability change, negative = cytotoxic [14]: -2.55% [at 0.29 µM] (inactive)
- activation [19]: 2% [at 0.29 µM] (inactive)
- activity, negative = inhibition [18]: 2.75% [at 0.194 µM] (inactive)
- activity change, negative = cytotoxicity [16]: -5.16% [at 0.349 µM] (inactive)

SMILES: CCCOC(=O)c1cncn1C(C)c1ccccc1 (centres undefined)
- Potency [1]: inactive
- outcome [2]: inactive
- Potency [3]: inactive
- Potency [4]: inactive
- Potency [5]: inactive
- Potency [6]: inactive
- outcome [7]: inactive
- outcome [8]: inactive
- Potency [9]: inactive
- Potency [10]: inactive
- Potency [11]: inactive
- Potency [12]: inactive
- Potency [13]: inactive
- outcome [14]: inactive
- Potency [17]: inactive
- outcome [15]: inactive
- Potency [16]: inactive

SMILES: CCC(CC)(CNC(=O)CCCO)c1cccc(OC)c1
- Potency [1]: inactive
- outcome [2]: inactive
- Potency [3]: inactive
- Potency [4]: inactive
- Potency [5]: inactive
- Potency [6]: inactive
- outcome [7]: inactive
- outcome [8]: inactive
- Potency [9]: inactive
- Potency [10]: inactive
- Potency [11]: inactive
- Potency [12]: inactive
- Potency [13]: inactive
- outcome [14]: inactive
- outcome [19]: inactive
- Potency [18]: inactive
- outcome [15]: inactive
- Potency [16]: inactive

SMILES: O=C(Cl)C(Cl)Cl
- Potency [1]: inactive
- outcome [2]: inactive
- Potency [3]: inactive
- Potency [4]: inactive
- Potency [5]: inactive
- Potency [6]: inactive
- outcome [7]: inactive
- outcome [8]: inactive
- Potency [9]: inactive
- Potency [10]: inactive
- Potency [11]: inactive
- Potency [12]: inactive
- Potency [13]: inactive
- outcome [14]: inactive
- outcome [19]: inactive
- outcome [15]: inactive
- Potency [16]: inactive

SMILES: O=C1C2CC=CCC2C(=O)N1SC(Cl)(Cl)Cl (centres undefined)
- Potency [1]: 8.6 µM (active)
- outcome [2]: inactive
- Potency [3]: 30.1 µM (active)
- Potency [4]: inactive and 30.1 µM (active)
- Potency [5]: inactive and 30.1 µM (active)
- Potency [6]: 2.42 µM (active) and inactive
- outcome [7]: inactive
- outcome [8]: inactive
- Potency [9]: inactive
- Potency [10]: inactive
- Potency [11]: inactive and 42.6 µM (active)
- outcome [14]: inactive
- Potency [17]: inactive and 48.2 µM (active)
- outcome [19]: inactive
- outcome [15]: inactive

SMILES: CN(C)C(=O)Oc1cc(OC(=O)N(C)C)cc(C(O)CNC(C)(C)C)c1 (centres undefined)
- Potency [1]: inactive
- outcome [2]: inactive
- Potency [3]: inactive
- Potency [4]: inactive
- Potency [5]: inactive
- Potency [6]: inactive
- outcome [7]: inactive
- outcome [8]: inactive
- Potency [9]: inactive
- Potency [10]: inactive
- Potency [11]: inactive
- Potency [12]: inactive
- Potency [13]: inactive
- outcome [14]: inactive
- outcome [19]: inactive
- Potency [18]: inactive
- outcome [15]: inactive
- Potency [16]: inactive
